Source: PubChem BioAssay (NMMLSC)
LAP4 TOR yeast: yeast TOR pathway LAP4-GFP modulation | AID 2023 | actives 0.34% (n = 320,000) | S. cerevisiae LAP4-GFP multiplex, flow cytometry GFP, 3 h; median GFP as percent of DMSO wells | GFP response vs DMSO, % at 10 µM;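 active = GFP response vs DMSO above a set limit, about the screen mean plus 3 SD, cut at about 150% in these data; inconclusive = under 70 cell events counted for the yeast strain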
RPL19A TOR yeast: alters RPL19A-GFP fluorescence in TOR pathway yeast screen; S. cerevisiae RPL19A-GFP strain, flow cytometry, 3 h; stronger effect = lower value; AID 2025; actives 0.3% (n = 330,000); percent response vs DMSO, % at 10 µM;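 active = percent response vs DMSO below 50%; inconclusive = fewer than 70 events counted for the yeast strain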;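 also: median channel GFP fluorescence of the barcoded RPL19A-GFP strain; ratio of sample median GFP to plate DMSO average so 100% = DMSO; lower means less RPL19A-GFP as with rapamycin TOR inhibition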
CIT2-GFP yeast: alters CIT2-GFP fluorescence in TOR pathway yeast screen. S. cerevisiae CIT2-GFP strain, flow cytometry, 3 h; 100 means same as DMSO wells. GFP response vs DMSO, % at 10 µM. actives 0.065% (n = 320,000);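 active = GFP response relative to DMSO above a set limit, near the screen mean plus 3 SD, cut at about 150% in these data; inconclusive = Fewer than 70 cells measured for a yeast strain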;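 also: ratio of well median GFP fluorescence to mean of DMSO wells on the plate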
MEP2-GFP yeast: yeast TOR pathway MEP2-GFP modulation; S. cerevisiae MEP2-GFP strain, flow cytometry GFP, 3 h; 100% = DMSO control level; GFP response vs DMSO, % at 10 µM; actives 0.51% (n = 330,000); AID 2016;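 active = GFP response versus DMSO above a set limit, roughly screen mean plus 3 SD, cut at about 180% in these data; inconclusive = fewer than 70 cells counted for a yeast strain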;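 also: median GFP fluorescence of the barcode-gated MEP2-GFP cells per well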
AGP1-GFP MLPCN: alters AGP1-GFP fluorescence in TOR pathway yeast screen | S. cerevisiae AGP1-GFP multiplex flow cytometry, 3 h; GFP as percent of DMSO wells | GFP response vs DMSO, % at 10 µM | actives 0.02% (n = 320,000) | AID 2066;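 active = GFP response relative to DMSO above a set limit, near screen average plus 3 SD, cut at about 150% in these data; inconclusive = fewer than 70 cells counted for the yeast strain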;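 also: median GFP channel fluorescence of the gated AGP1 strain per well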
Myeloid diff 2: compounds promoting myeloid differentiation; ER-HoxA9 myeloid progenitors, lysozyme-GFP differentiation, flow cytometry; calls only at 10 µM; actives 1% (n = 360,000); AID 624256;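 active = normalized GFP-positive differentiation at or above the plate's own cutoff, the solvent-only control mean plus 3 SD; inconclusive = no clear call, values can overlap the other calls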;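 also: cells exposed to compound for four days before flow analysis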
* = called active by the depositor; i = inactive; ? = inconclusive; · = not tested or not shown; + = active, no number; [ ] = dose if it differs, or a comment. Rows were chosen to be rich in hits. Some 1.8% of all compounds tested hit in one or more screens of this group.

SMILES	LAP4 TOR yeast	RPL19A TOR yeast	CIT2-GFP yeast	MEP2-GFP yeast	AGP1-GFP MLPCN	Myeloid diff 2
O=C(CCc1nc2ccccc2c(=O)[nH]1)Nc1ccccc1N1CCCC1	103	94	97	93	99	i
Cc1nn(CC(=O)N(C)C2(C#N)CCCCC2)c(C)c1[N+](=O)[O-]	103	·	100	104	101	i
c1ccc(Nc2nc(NCCN3CCOCC3)nc(Nc3ccccc3)n2)cc1	112	98	96	105	100	i
CCc1ccc(C2=CC(c3cc(Br)ccc3F)n3ncnc3N2)cc1 (configuration not stated)	106	104	96	111	95	+
O=C(Nc1ccc(Cl)cc1)C(Cl)C(=O)c1ccccc1 (configuration not stated)	107	102	102	90	97	i
COC(=O)c1sc(N)c(C(=O)OC)c1COC(=O)C12CC3CC(CC(O)(C3)C1)C2	78	68	?	249*[may fluoresce violet]	12	i
O=C(Nc1ccccc1)/C(=C/c1ccc(O)cc1)NC(=O)c1ccco1	101	53	?	533*[may fluoresce violet]	?	i
CCc1ccc(CNC(=O)C2CCCN(S(=O)(=O)N3CC(C)CC(C)C3)C2)cc1 (configuration not stated)	91	98	105	113	93	+
COc1cccc2c1Oc1ncccc1N(C(=O)CCC(=O)NCc1ccccc1F)C2	110	113	118	118	104	i
C[C@H](NC(=O)c1ccccc1)C(=O)OCC(=O)Nc1sccc1C(N)=O	98	103	117	106	105	i
Cc1cc(C)c(NC(=O)CN2CCN3CCCC3C2)c(C)c1 (configuration not stated)	101	105	·	97	95	i
CC(C)=NOC(=O)c1c(C)noc1-c1snnc1C	113	56	?	603*[may fluoresce violet]	22	i
Cc1cc(Cl)ccc1OCCCC(=O)N1CCCCC1	103	101	101	105	102	i
O=[N+]([O-])c1ccc(NN=C(Oc2ccccc2)c2ccc([N+](=O)[O-])cc2)cc1	·	·	·	·	·	+
CCOC(=O)c1cccc(OC(=O)CCNC(=O)c2ccc(Cl)cc2)c1	92	92	88	91	92	i
O=C(Cc1ccc(-c2ccccc2)cc1)OCC(=O)N1CCCC1=O	163*	92	79	95	87	i
COc1ccc(CNC(=O)c2c(O)c3cccc4c3n(c2=O)CCC4)cc1OC	88	38*[may fluoresce violet]	?	295*[may fluoresce violet]	·	i
Cc1cccc(CNc2ccc(C(CC(N)=O)NC(=O)c3cccc(Br)c3)cc2[N+](=O)[O-])c1 (configuration not stated)	119	96	84	94	90	i
CCN1CCN(C(=O)CS(=O)Cc2nc(-c3ccc(OC)cc3)oc2C)CC1 (configuration not stated)	102	92	84	93	90	i
CCCC(NC(=O)C(C)NC(=O)CO/N=C1\C=C2CCC3C4CCC(C(C)=O)[C@@]4(C)CCC3[C@@]2(C)CC1)C(=O)O (some centres not stated)	105	106	92	105	99	i
CC(Sc1nnc(Nc2ccccc2)s1)C(=O)Nc1nc(-c2ccccc2)cs1 (configuration not stated)	116	99	93	93	95	+
O=C(CN1C(=O)NC2(CCCC2)C1=O)NC(c1ccccc1)c1ccccc1	91	99	112	100	100	i
CC1(C)C(N(O)C(=O)Nc2ccc(Cl)cc2)N(c2ccc(Cl)cc2)C(=O)N1CC(=O)NN (configuration not stated)	103	62	?	269*[may fluoresce violet]	23	i
CCN(C(=O)C1CCN(S(=O)(=O)c2ccc3c(c2)oc(=O)n3C)CC1)c1cccc(C)c1	106	106	106	111	108	+
Cc1csc(N)n1	420*[may fluoresce red]	?	78	89	77	i
SMILES	LAP4 TOR yeast	RPL19A TOR yeast	CIT2-GFP yeast	MEP2-GFP yeast	AGP1-GFP MLPCN	Myeloid diff 2
Cc1c(NS(=O)(=O)CC23CCC(CC2=O)C3(C)C)c(=O)n(-c2ccccc2)n1C (configuration not stated)	98	63	?	205*[may fluoresce violet]	?	i
COc1cccc(-c2cnc3c(NC=O)cc(-c4cc(OC)c(OC)c(OC)c4)cn23)c1	·	·	·	·	·	+
O=C(O)c1cc(-c2ccc3ccccc3n2)nc2ccccc12	103	100	112	105	105	i
O=C1Nc2ccccc2C(=O)C1(Cl)Cc1ccccc1 (configuration not stated)	184*	·	116	86	56	i
O=C1CSC(c2ccccc2F)N1 (configuration not stated)	110	98	101	97	107	i
O=C(Nc1ccc(O)c(-c2nc3ccccc3o2)c1)C1(c2ccccc2)CCCC1	97	98	91	103	95	+
O=C(c1cc(F)ccc1F)C1CCCN(C(=O)CCN2CCCCO2)C1 (configuration not stated)	99	101	105	106	108	i
Cc1cccc(NC(=S)N(CCN(C)C)C(C)c2cccnc2)c1 (configuration not stated)	98	97	93	98	98	i
Cc1ccc(NC(=S)NN(C)c2nc(C)cnc2C)cc1	105	101	106	100	100	i
Cc1cccc(NC(=O)CCCN2C(=O)c3ccccc3C2=O)n1	97	99	102	101	104	i
S=c1nc(COc2ccccc2)[nH]c2ccccc12	114	101	82	89	91	+
CNC(=O)C(Sc1nc(C)nc2c1oc1ccccc12)C(C)=O (configuration not stated)	112	113	112	106	·	i
Cc1ccc(C)c(N2CCN(C(=O)c3ccc(CSc4nc5ccncc5[nH]4)cc3)CC2)c1	110	105	107	108	114	+
COC(=O)C1=C(C)NC(=S)NC1c1sccc1C (configuration not stated)	98	97	98	92	102	i
CC(=O)C1=C(C)Nc2ncnn2C1c1ccccc1OCc1ccccc1 (configuration not stated)	101	46*[may fluoresce violet]	?	304*[may fluoresce violet]	·	·
CCc1nc(C(N)=O)c2[nH]c(=O)n(-c3ccc(OC)cc3OC)c2n1	114	43*[may fluoresce violet]	?	339*[may fluoresce violet]	?	i
CCC(Oc1ccccc1)C(=O)Nc1ccc(S(=O)(=O)Nc2ncccn2)cc1 (configuration not stated)	77	103	?	236*[may fluoresce violet]	22	i
Cn1c(Sc2ccc(Cl)cc2)c(C=O)c2ccccc21	125	110	108	101	·	·
CCOC(=O)c1cnc2c(c(C)nn2C)c1Oc1ccccc1F	112	99	101	103	108	i
N#Cc1cc(-c2ccccc2)oc1NC(=O)c1ccco1	105	108	105	108	105	i
COc1cc(OC)cc(C(=O)NC(C(=O)O)C23CC4CC(CC(C4)C2)C3)c1 (configuration not stated)	97	100	97	106	105	i
